Experimental data from PubChem BioAssay (NCI).
Compounds without any hit were thinned out: in the full panel of roughly 83,000, 20% have a hit.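 Cells were grown in 96-well plates and exposed to the test compound at a single concentration for 48 hours; results are reported as percent growth, with values below 10 considered active.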 Unmarked numbers belong to inactive results. Activity calls are given as the source filed them.

Tested on: RPMI-8226 leukemia
Assay: NCI-60 one-dose screen, 48 h (100 = growth as untreated, 0 = no growth, -100 = all killed)
Details: 10 µM unless noted

Compared with `CC1=NN(c2ccccc2Cl)C(=O)/C1=C\c1cn(S(=O)(=O)c2ccc(C)cc2)c2ccccc12`, `COc1ccc(Cn2cc3c(c2-c2ccccc2)CCc2cncnc2-3)cc1` is lower in growth: 113% for the first, 19.6% for the second.

First: O=c1c(O)cccn1CCCNCCCN(CCCn1cccc(O)c1=O)CCCn1cccc(O)c1=O
Second: O=C(Nc1cccc2ccccc12)c1cc2c(cc1Br)OCO2
The growth of the first is higher: 131% for the first, 66.1% for the second.

Going from `O=C1OCC/C1=C\OCCCO/C=C1\CCOC1=O` to `O=C1NC(=O)/C(=C\c2ccccc2)C2=C1CCCC2`, the growth falls from 105% to 51.3%.

Going from `NC(=O)SCC(=O)Nc1ccccc1-c1ccccc1` to `S=C(c1ccccc1)N1CCN(c2cccc(Cl)c2)CC1`, the growth falls from 99.8% to 86.9%.

First: Cn1[nH]cc(/C=N/C(N)=O)c1=O
Second: CC12CCCCC1C(C(N)=O)C(=O)O2 (stereo not drawn)
The growth of the first is lower: 105% for the first, 106% for the second.

First: c1ccc2c(c1)[nH]c1c2cc[n+]2cc3c(cc12)CCCC3
Second: CCOC(=O)c1c2c(c(C)n1Cc1ccccc1)-c1nc(N)ncc1CC2
The growth of the first is lower: 32.6% for the first, 80% for the second.

Compared with `CN1CCCC1c1cccnc1` (stereo not drawn), `CCOC(=O)c1c(C)nc(C)c(C(=O)OCC)c1-c1cccnc1` is higher in growth: 70.7% for the first, 104% for the second.

Compared with `Cn1cc(-c2nc(-c3c[nH]c4ncccc34)cs2)c2cccnc21`, `Cn1cc(-c2csc(-c3cn(C)c4ncccc34)n2)c2cc(Br)cnc21` is higher in growth: 67.1% for the first, 79.3% for the second.

Going from `C[C@]12CC[C@@H]3c4ccc(O)c([N+](=O)[O-])c4CC[C@H]3[C@@H]1CC[C@@H]2NS(=O)(=O)c1ccc(C(F)(F)F)cc1` to `Cc1ccc([N+](=O)[O-])cc1NC(=O)Nc1cccc(F)c1`, the growth rises from 15.6% to 19.4%.

Compared with `O=C(Oc1ccc[nH]c1=O)c1cccc(Cl)c1`, `CCOC(=O)c1c2c(c(C)n1Cc1ccc(OC)cc1)-c1nc(N)ncc1CC2` is higher in growth: 108% for the first, 119% for the second.

Compared with `C[n+]1ccc(Nc2ccc(NC(=O)c3ccc(Nc4cc[n+](C)c5ccc(N)cc45)cc3)cc2)cc1`, `O=C(Nc1ccc(Nc2ccncc2)cc1)c1ccc(Nc2ccnc3ccc([N+](=O)[O-])cc23)cc1[N+](=O)[O-]` is higher in growth: 68.1% for the first, 77.8% for the second.

Going from `Cc1cc2c(cc1[N+](=O)[O-])NC(CNC(C)C)CC2` (stereo not drawn) to `COc1cc2c(c(OC)c1OC)CCc1cnoc1-2`, the growth falls from 105% to 98.1%.

Going from `CC(=O)Oc1c(C)c(OC(C)=O)c2c(c1C(C)=O)OC1CC(=O)C(C(C)=O)=C(O)C21C` (stereo not drawn) to `COc1ccc(/C(=C2\O[C@@H]([C@H](O)CO)[C@H]3OC(C)(C)O[C@@H]23)c2cc(OC)c(OC)c(OC)c2)cc1O`, the growth falls from 78.3% to 73.3%.

First: COc1ccc2nc(-c3ccc(-n4cncc4-c4ccc(OC)c(N)c4)cc3)sc2c1
Second: OC(CCC(O)(c1ccccc1)c1ccccc1)(c1ccccc1)c1ccccc1
The growth of the first is higher: 88.2% for the first, 35.5% for the second.

First: Nc1nc(Cl)c2[nH]cnc2n1
Second: CCC(c1ccccc1)c1noc(CCN(CC)CC)n1 (stereo not drawn)
The growth of the first is higher: 107% for the first, 76.7% for the second.

In the case of `CCC(CCC(C)C1CCC2C3CC=C4CC(O)CCC4(C)C3CCC12C)C(C)C` (stereo not drawn) (tested in a mixture with another compound), the growth is reported as 81.4%.

For `COc1ccc2nccc(/C=C/c3ccnc4ccc(OC)cc34)c2c1`, the growth was -5.34% (active).
`Cc1cc2cn3c4cccnc4[nH]c(=O)c3c2cc1C` was tested, and the growth was -5.48% (active).
In the case of `C=C(C)[C@H]1CC/C(C)=C/CC[C@]2(C)O[C@H]2CC/C(C=O)=C\C1O` (stereo partly drawn), the growth is reported as -17.5% (active).
For `COc1ccc2c(c1)[nH]c(=O)c1c3cc(OC)c(OC)cc3cn21`, the growth was -72.3% (active).
In the case of `O=C(Nc1ncc([N+](=O)[O-])s1)c1cccc([N+](=O)[O-])c1`, the growth is reported as -6.2% (active).
In the case of `Nc1ncc(-c2cnn(C3CCNCC3)c2)cc1-c1nc2cc(Cl)ccc2o1`, the growth is reported as -81% (active).
`COc1ccc(OC)c2c1[nH]c(=O)c1c3ccccc3cn21` was tested, and the growth was -21.8% (active).
